The values below come from PubChem BioAssay.

A short description of test [1]: viability loss in pontine glioma line – cell-based, JHH-DIPG-1, MIPE4.0, CellTiter-Glo, qHTS, dose response (AID 1347062; cut-off not given, nearly all actives have AC50 up to about 27 µM). Conditions: JHH-DIPG-1 viability, CellTiter-Glo ATP luminescence. On the technique in general: Cellular ATP, detected with luciferase, serves as a proxy for viable cell number.
Test [2] can be described thus: viability loss in pontine glioma line – cell-based, SU-DIPG-IV, MIPE4.0, CellTiter-Glo, qHTS, dose response (AID 1347063; cut-off not given, nearly all actives have AC50 up to about 30 µM;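 further: compound exposure lasted 48 hours before the viability readout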). The conditions noted are these: CellTiter-Glo ATP luminescence.
Test [3] can be described thus: viability loss in pontine glioma line – cell-based, SU-DIPG-XIII, MIPE5.0, CellTiter-Glo, qHTS, dose response (AID 1347064; cut-off not given, nearly all actives have AC50 up to about 23 µM;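 on AC50: cells exposed to compound for 48 hours before the viability read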). The conditions noted are these: CellTiter-Glo ATP luminescence.
Test [4] in a line: JHH-DIPG-1 glioma cell viability, MIPE5.0 library, CellTiter-Glo luminescence, qHTS (AID 1347067; cut-off not given, nearly all actives have AC50 up to about 26 µM;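 further: cells exposed to compound for 48 hours before readout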). The conditions noted are these: JHH-DIPG-1 glioma viability, CellTiter-Glo ATP luminescence.
The nature of test [5]: compounds altering HSF1 focus formation in cells – imaging, Selleck Cancer Library (AID 1347162; in the data active means plate-normalised HSF1 focus index below about 0.46). The conditions noted are these: human cells, HSF1 nuclear foci imaging, at 10 µM; SSMD: measured here: HSF1 foci SSMD mean; cell count: measured here: cell number; plate-normalised HSF1 focus index: stronger effect = lower value.
The nature of test [6]: growth inhibition, single agent or in combination, cell-based, chromothripsis tumors, cisplatin or BGB combos (AID 1671449).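 Further: cells exposed for 96 hours; 0% = vehicle DMSO and 100% = killing by high DMSO.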 The conditions noted are these: LFS_MB_P medulloblastoma cells.
A short description of test [7]: growth inhibition, single agent and combos, cell-based, chromothripsis tumors, cisplatin or BGB combos (AID 1671450).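 Further: cells exposed to compound for four days; 0% = vehicle DMSO and 100% = cell killing by high DMSO.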 Conditions: HDN33 neuroblastoma cells, stronger effect = higher value.
Test [8] in a line: growth inhibition, single agents and combos, ICB984, cell-based, cisplatin or BGB combos, synergistic combos for chromothripsis tumors (AID 1671451; call rule not given here;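 further: cells exposed for 96 hours before readout; 0% = vehicle DMSO and 100% = killing by high DMSO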). The conditions noted are these: ICB984 medulloblastoma cells, drug combinations, stronger effect = higher value.
The nature of test [9]: growth inhibition, single agents and combos, HTB85, cell-based, BGB or cisplatin IC20 combos, synergistic combos for chromothripsis tumors (AID 1671453).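 Further: cells exposed for 96 hours before readout; 0% = vehicle DMSO and 100% = high DMSO killing control.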 The conditions noted are these: HTB85 osteosarcoma cells, drug combinations, stronger effect = higher value.
The nature of test [10]: growth inhibition, MDA-MB-436, cell-based, BGB or cisplatin combos, synergistic combos for chromothripsis tumors (AID 1671458; call rule not given here;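 further: cells exposed for 96 hours; 0% = vehicle DMSO and 100% = killing by high DMSO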). Conditions: MDA-MB-436 breast carcinoma growth inhibition, drug combinations, stronger effect = higher value.
Test [11] is described as follows: BT084 cell growth, single and combined drugs, ICGC_MB145, cisplatin and BGB IC40 combos (AID 1671461).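 Further: cells exposed to drugs for 96 hours; 0% = vehicle DMSO and 100% = high DMSO full killing control.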 The conditions noted are these: BT084 medulloblastoma cells, drug combinations, stronger effect = higher value.
The nature of test [12]: RCMB18 cell growth, single agent and combined, cisplatin and BGB IC40 combos (AID 1671462).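 Further: cells exposed to compound for four days.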 The conditions noted are these: RCMB18 medulloblastoma cells, stronger effect = higher value.
A short description of test [13]: CRL1545 cell growth, single agent and combined, cisplatin and BGB IC20 combos (AID 1671464).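 Further: cells exposed to compound for 96 hours before readout; 0% = vehicle DMSO and 100% = high DMSO killing control.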 Conditions: CRL1545 osteosarcoma cells, stronger effect = higher value.
Test [14] can be described thus: compounds altering circadian rhythm period length – cell-based, LOPAC library, luminescence reporter (AID 2774; call rule not given here;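 further: values are relative to mean of DMSO wells on each plate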). The conditions noted are these: circadian reporter cells, at 7 µM, actives lie on both sides.
Test [15] can be described thus: compounds altering viability of human ES cells (AID 493140; call rule not given here;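 further: cells exposed to compounds for four days before counting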). Conditions: human embryonic stem cell survival screen; stronger effect = higher value.
Test [16] relates to Hepatitis C virus NS3 helicase. The test can be described thus: blockers of NS3h binding to ssDNA – biochemical, fluorescence polarization, LOPAC1280 library, primary screen (AID 687035; in the data active means inhibition above about 37%). Conditions: Purified HCV NS3 helicase, Cy5-dT15 ssDNA binding fluorescence polarization; stronger effect = higher value; concentration not given here. For orientation: Fluorescence polarisation rises when a labelled molecule tumbles more slowly, as on binding a larger partner.

The nature of test [17]: compounds altering Cy5-DNA-NS3h complex signal – biochemical, LOPAC1280, artefact control for HCV NS3 helicase inhibitor project (AID 687037; call rule not given here). Conditions: Cy5-DNA-NS3h complex fluorescence interference counterscreen. For orientation: The purpose of a counterscreen is to sort out artefacts and off-target activity.
Test [18] can be described thus: blockers of cellular phospholipid synthesis – cell-based, LOPAC library, screen 4, primary screen (AID 1347384; call rule not given here). Conditions: animal cells, phospholipid biosynthesis inhibition screen; at 10 µM.
A short description of test [19]: viability loss in pontine glioma line – cell-based, SU-DIPG-XXV, MIPE5.0, CellTiter-Glo, qHTS, dose response (AID 1347065; cut-off not given, nearly all actives have AC50 up to about 26 µM;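 further: cells exposed to compound for 48 hours before ATP readout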). The conditions noted are these: CellTiter-Glo ATP luminescence.
The mark [20] stands for this setting: measured here: with BGB IC20 combination, at 0.5 µM.
[21] abbreviates: measured here: with cisplatin IC20 combination, at 0.5 µM.

Each structure is given as a SMILES string. Several values for one entry are separate records, joined by “and”; a condition that tells them apart may be missing. Equal entries are not always repeated. Inconclusive results are not listed. Activity calls are given as the source filed them. Unless noted, no stated cut-off is given here; in the data, active means inhibition above about 80%; inactive means the rest.

Turning to `CCCCCOC(=O)Nc1nc(=O)n([C@@H]2O[C@H](C)[C@@H](O)[C@H]2O)cc1F`, the call in [1], in [2], in [3] and in test [4] was inactive. This molecule registered an SSMD in [5] of 2.2. The molecule also returned a cell count in [5] of 7640. Further, the plate-normalised HSF1 focus index in [5] is 1.08 (inactive). Further, the inhibition (commonly the change of the read-out against control, counted positive when it falls) in [6] (at 0.5 µM, stronger effect = higher value) is 1.4% (inactive) and -21.9% (inactive); in [6] (measured here: combination with BGB IC20, at 0.005 µM), -14.6% and -21.7%; in [6] (measured here: combination with BGB IC40, at 0.005 µM) it was -20.4% and -20.9%; in test [6] (measured here: combination with BGB IC40, at 0.05 µM), -19.6% and -29%; in test [6] (measured here: combination with cisplatin, at 0.5 µM, stronger effect = higher value), -27.7% and -33.8%; in test [6] (measured here: combination with cisplatin, at 5 µM, stronger effect = higher value), -25.5% and -51.4%. For the same molecule, the inhibition in test [7] (BGB combo, at 5 µM) was -43.4% and -24%; in [7] (at 0.5 µM), -46.5% (inactive) and -7.86% (inactive); in [7] (cisplatin combo, at 5 µM), -42.6% and -1.99%; in [7] (setting [20]), -56.7% and -7.65%; in test [7] (setting [21]), -38% and 1.73%; in test [7] (single agent, at 5 µM) it was -49.4% and -2.05%. For the same molecule, the inhibition was 4.24% and 4.65% in test [8] (BGB IC20 combo, at 0.005 µM); -24.4% and -11% in test [8] (BGB IC40 combo, at 0.005 µM); -29.4% and -22.1% in [8] (BGB IC40 combo, at 0.05 µM); -39.5% (inactive) and -17.6% (inactive) in [8] (at 0.5 µM); -33% and -26.5% in test [8] (cisplatin combo, at 0.05 µM); -46.4% and -4.14% in test [8] (cisplatin combo, at 0.5 µM). The inhibition in test [8] (cisplatin combo, at 5 µM) is -48.1% and -27.4%; in test [8] (measured here: 5 uM single agent, at 5 µM) it was -17.2% and -23.5%; in test [9] (at 0.5 µM), -24.5% (inactive) and -10.3% (inactive); in test [9] (measured here: with BGB IC20, at 0.5 µM), -20% and -11.5%; in [9] (measured here: with BGB IC20, at 5 µM) it was -100% and -18.6%; in [9] (measured here: with cisplatin IC20, at 0.5 µM), -35.2% and -21.3%. Further, the inhibition in [9] (measured here: with cisplatin IC20, at 5 µM) was -30% and -33.3%; in test [9] (single agent, at 5 µM), -21% and -4.05%; in test [10] (at 0.5 µM) it was -36.5% (inactive) and -2.12% (inactive); in test [10] (measured here: BGB combination, at 0.5 µM) it was -31.4% and -6.87%; in [10] (measured here: BGB combination, at 5 µM) it was -29.8% and -7.46%; in [10] (measured here: cisplatin combination, at 0.5 µM), -50.7% and -2.06%. The inhibition in test [10] (measured here: cisplatin combination, at 5 µM) was -40.9% and -28%; in [11] (at 0.5 µM), -20.5% (inactive) and -7.04% (inactive); in test [11] (cisplatin combination, at 0.5 µM), -5.51% and -26.5%; in test [11] (cisplatin combination, at 5 µM), -19.4% and -8.1%; in [11] (measured here: BGB IC40 combination 0.05 uM, at 0.05 µM), -7.71% and -17.1%; in test [11] (single agent, at 5 µM) it was -28.9% and -3.19%. Besides, the inhibition in test [12] (at 0.5 µM) was -0.93% (inactive) and -5.48% (inactive); in test [12] (cisplatin combo, at 5 µM), -35.1% and -36.1%; in test [12] (measured here: BGB IC40 combination, at 0.05 µM), -29.7% and -0.207%; in test [12] (measured here: combination with cisplatin, at 0.5 µM), -33.1% and 15.5%; in [12] (single agent, at 5 µM), -11.2% and -19.2%; in [13] (at 0.5 µM) it was -52.6% (inactive) and -13.7% (inactive). Further, the inhibition in [13] (setting [20]) was -42.3% and -20.5%; in test [13] (setting [21]), -61.3% and -12%; in test [13] (single agent, at 0.05 µM), -66.9% and -17.4%; in [13] (single agent, at 5 µM), -52.4% and -6.48%.

Turning to `CNCCC(Oc1ccccc1OC)c1ccccc1` (stereo unspecified), the period change in test [14] is -0.31 h (inactive). Also, the survival in [15] is 0.917 (inactive). The inhibition in test [16] is -6% (inactive). The fluorescence ratio (interference) in test [17] was 0.9 (inactive). Besides, the outcome in test [18] was inactive.

With `CC(C)OC(=O)C(C(=O)OC(C)C)=C1SC=CS1`, the molecule was called inactive in [1] and in test [2].

For `O=c1[nH]c(=O)n([C@H]2C[C@H](O)[C@@H](CO)O2)cc1I`, the outcome in test [1] and in test [2] was inactive.

Consider `CCCCCCCCCCCCCCCC(=O)NCCO`, for which, in test [14], the period change is 0.19 h (inactive). In addition, the survival in test [15] is 109 (inactive). In addition, the inhibition in test [16] is -7% (inactive). Besides, in test [17], the fluorescence ratio (interference) is 1 (inactive).

With `C[C@@H](NCCCc1cccc(C(F)(F)F)c1)c1cccc2ccccc12`, the molecule was called inactive in [1] and in test [2]. Further, the figures for the AC50 in test [3], in test [19] and in test [4] were 18.6 µM (active), 14.8 µM (active) and 16.6 µM (active), respectively.
